Experimental data as given in publication PMC4336329 (PLoS ONE, 2015).
Among all 310,000 compounds or so, about 14,000 (4.5%) showed an effect of 50% or more. Effects have a minus sign here. Many of the other results were omitted from the sample, so strong results are more common in it than they were.

Molecular target: human ether-à-go-go-related gene (hERG) potassium channel (human, UniProt Q12809)
Experiment: primary screen, population patch clamp on CHO cells stably expressing hERG; higher = less effect of the substance
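Also: peak tail current of the secondary pulse compared with the same well before compound.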

Sequence of human ether-à-go-go-related gene (hERG) potassium channel (Q12809 whole entry, looked up): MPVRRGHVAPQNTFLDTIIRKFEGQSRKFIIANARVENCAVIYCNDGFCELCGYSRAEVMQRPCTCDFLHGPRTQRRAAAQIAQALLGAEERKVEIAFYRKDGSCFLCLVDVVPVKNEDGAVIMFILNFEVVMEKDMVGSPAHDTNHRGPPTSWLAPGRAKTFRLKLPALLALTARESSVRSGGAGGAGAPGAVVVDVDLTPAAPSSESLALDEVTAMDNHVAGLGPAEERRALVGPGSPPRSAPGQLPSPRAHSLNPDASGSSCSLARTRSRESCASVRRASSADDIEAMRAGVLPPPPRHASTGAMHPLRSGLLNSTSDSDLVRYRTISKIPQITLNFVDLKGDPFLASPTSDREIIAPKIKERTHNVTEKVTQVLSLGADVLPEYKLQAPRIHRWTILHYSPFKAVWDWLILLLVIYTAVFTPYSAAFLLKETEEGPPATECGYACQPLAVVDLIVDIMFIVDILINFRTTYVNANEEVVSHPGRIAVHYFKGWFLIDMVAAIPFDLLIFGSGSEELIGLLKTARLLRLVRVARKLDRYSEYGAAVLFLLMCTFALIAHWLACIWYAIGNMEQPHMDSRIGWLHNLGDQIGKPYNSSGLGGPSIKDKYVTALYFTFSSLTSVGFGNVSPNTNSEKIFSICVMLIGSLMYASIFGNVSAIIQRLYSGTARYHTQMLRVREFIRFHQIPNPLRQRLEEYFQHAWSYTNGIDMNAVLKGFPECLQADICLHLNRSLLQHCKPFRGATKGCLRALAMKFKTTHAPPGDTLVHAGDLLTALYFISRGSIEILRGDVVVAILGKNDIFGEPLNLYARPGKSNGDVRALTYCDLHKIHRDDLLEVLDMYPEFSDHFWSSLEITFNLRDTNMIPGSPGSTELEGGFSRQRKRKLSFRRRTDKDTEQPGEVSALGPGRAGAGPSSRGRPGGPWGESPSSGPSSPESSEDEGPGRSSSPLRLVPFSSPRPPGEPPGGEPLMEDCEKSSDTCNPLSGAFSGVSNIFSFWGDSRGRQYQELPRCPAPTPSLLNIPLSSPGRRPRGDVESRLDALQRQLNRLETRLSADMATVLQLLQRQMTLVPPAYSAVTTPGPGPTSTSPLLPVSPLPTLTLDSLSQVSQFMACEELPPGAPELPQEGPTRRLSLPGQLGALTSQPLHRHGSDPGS

Row | SMILES | hERG current change (%, negative = inhibition) at 10uM [%]
1 | CC1(C(=O)O)COC(c2ccc(Cl)cc2)OC1 (centres unmarked) | -25.3
2 | CN1CCN(c2nc3c(c(=O)[nH]c(=O)n3C)n2Cc2ccc([N+](=O)[O-])cc2)CC1 | -59
3 | COc1cccc(Nc2cc(C)c3ccccc3n2)c1 | 6.21
4 | N#Cc1ccc(COc2ccc(CCO)cc2-n2nc3ccccc3n2)cc1 | -66.6
5 | O=C(NCc1ccc(F)cc1)C1Cc2ccccc2CN1C(=O)c1ccco1 (centres unmarked) | -42.1
6 | CCC(=O)c1ccc(N2CCN(C(=O)c3cccs3)CC2)c(F)c1 | -51.6
7 | CCc1ccc2[nH]c(=O)c(CN(Cc3ccccc3)C(=O)Nc3ccccc3OC)cc2c1 | 4.2
8 | CCCN(Cc1nnc(-c2ccccc2Cl)o1)C(=O)c1cc2ccccc2o1 | -17
9 | Cc1cccc(NC(=S)NC2CCSc3ccccc32)c1 (centres unmarked) | 14.5
10 | O=C(c1cccc2ccccc12)N1CCN(c2ccccc2F)CC1 | -9.72
11 | COc1ccc(OC)c(NC(=O)CCNS(=O)(=O)c2cc(Br)cnc2N)c1 | -14.9
12 | Cc1cccc(NC(=O)c2ccc(C(=O)Nc3cccc(C)c3)nc2)c1 | 23.2
13 | O=C(N/N=C/c1cccc(Oc2ccc([N+](=O)[O-])cc2[N+](=O)[O-])c1)c1cncc(Br)c1 | -32.1
14 | Cc1ccc2nc(C3CCN(CC(=O)N4CCCCCC4)CC3)[nH]c2c1 | -22.2
15 | O=C(c1ccco1)N1CCC(c2nc(-c3ccccc3Cl)no2)CC1 | -11.5
16 | CCOC(=O)N1CCN(Cc2nc(N)nc(Nc3ccccc3C)n2)CC1 | -14.9
17 | O=C(CCC1CCCC1)NCc1cccs1 | 13.9
18 | Fc1cccc(Cl)c1CSc1nnc2ccccn12 | 9.48
19 | O=C1N/C(=N\c2ccccn2)SC1Cc1ccc(Cl)cc1 (centres unmarked) | 4.11
20 | Cc1ccccc1N1CC(O)(c2ccccc2)[N+]2=C1SCC2.[Br-] (centres unmarked) | -19.5
21 | O=C(CSc1ccccc1)Nc1cc(Cl)ccc1Oc1ccccc1 | -9.05
22 | Cc1cccn2c(=O)c3cc(C(=O)NCCN4CCOCC4)c(=N)n(CCN4CCOCC4)c3nc12 | 18.5

Row | SMILES | hERG current change (%, negative = inhibition) at 10uM [%]
23 | CSc1cccc(CN2CCCC(CO)(Cc3cccc(Cl)c3)C2)c1 (centres unmarked) | -29
24 | O=C(CN(C1CCCCC1)S(=O)(=O)c1ccccc1)NCc1cccnc1 | -30
25 | CCOC(=O)c1c(C=O)c(C)n(Cc2ccc(Cl)cc2)c1C | -18.8
26 | CCCN(Cc1nnc(-c2ccccc2Cl)o1)C(=O)c1ccc(C)c(S(=O)(=O)N2CCOCC2)c1 | -55.8
27 | CCCCCCCNC(=O)C1(CC2CC(c3ccc(Cl)cc3)=NO2)CCN(C(=O)c2ccccc2)CC1 (centres unmarked) | -15.8
28 | CCCn1c(NCc2ccc(N(C)C)cc2)nc2ccccc21 | -40.2
29 | c1ccc(-n2ncc3c2ncn2nc(-c4ccco4)nc32)cc1 | 13.3
30 | O=C(CN1CCC(n2nnc3cc(F)ccc32)CC1)Nc1ccccc1N1CCOCC1 | -66.6
31 | O=C(COc1ccc(Cl)cc1Cl)N/N=C1\CCCc2ccccc21 | 2.52
32 | N#CC1(NC(=O)CN2c3cccc4cccc(c34)S2(=O)=O)CCCCC1 | 14.9
33 | COC(=O)c1ccc(Oc2cc(C)nc(-n3nc(C)cc3C)n2)cc1 | -22.4
34 | COc1ccc(Cc2nc3ccc(C(=O)NCCCSC)cc3o2)cc1OC | 0.503
35 | COC(=O)c1ccc(-n2nnnc2SCC(=O)Nc2cc(OC)ccc2OC)cc1 | 2.37
36 | O=C(COC(=O)c1cccnc1Cl)Nc1ccc2c(c1)OCO2 | 2.28
37 | Cc1ccc(C)n1-c1ccc(-c2nnco2)cc1 | 8.42
38 | Cc1ccc2ncnc(NCCCCCC(=O)O)c2c1.Cl | 17.4
39 | Cc1nnc(Sc2cc(C(=O)NCCCN(C)Cc3ccccc3)c3ccccc3n2)s1 | -56.2
40 | COc1cccc(C(=O)C2CCCN(Cc3cccn3-c3cccnc3)C2)c1 (centres unmarked) | -29
41 | CN(C)c1ccc(NS(=O)(=O)c2ccc(-c3csnn3)cc2)cc1 | 13.1
42 | CCN(CC)c1nc(N2CCN(CCO)CC2)nc2ccccc12.Cl | -27.8
43 | Cc1cc(S(=O)(=O)NCC(c2ccc(F)cc2)N2CCN(C)CC2)ccc1F (centres unmarked) | -68.4
44 | CCOC(=O)c1ccc2ncc(C(=O)OCC)c(NCCCN3CCOCC3)c2c1 | -47.3

Row | SMILES | hERG current change (%, negative = inhibition) at 10uM [%]
45 | CC(C)[C@H](NC(=O)c1ccco1)C(=O)NCc1ccccc1 | 25.1
46 | CCc1cccc(N(C(=O)c2csnn2)C(C(=O)NC(C)(C)C)c2ccccn2)c1 (centres unmarked) | 1.65
47 | CCCn1ncc(CN2CCC(CO)(Cc3ccc(OC)cc3)CC2)c1C | -41.9
48 | Cc1ccc(NC(=O)CN2CCN(CCN=CC3=C(O)CC(c4ccccc4)CC3=O)CC2)cc1 (centres unmarked) | -67.4
49 | O=C(NC1CCN(Cc2ccc(Cl)c(Cl)c2)CC1)c1ccccc1 | -18.3
50 | Cc1c(NC(=S)NC(=O)C(c2ccccc2)c2ccccc2)cccc1C(=O)O | -3.41
51 | N#Cc1cccc(C(=O)Nc2cccc(S(=O)(=O)N3CCCC3)c2)c1 | 2.83
52 | Cc1cccc(N2CCN(C(=O)Cn3ccc4ccccc4c3=O)CC2)c1C | -23.1
53 | CCOC(=O)COc1ccc(C2CC(C)=NN2c2ccccc2)cc1 (centres unmarked) | -0.31
54 | CCN(CC)C(=O)CSc1nnc(CNc2ccc(F)cc2)o1 | 1.13
55 | CN1CCN(c2ccc([N+](=O)[O-])cc2Cl)CC1 | -52.2
56 | CCOC(=O)Nc1ccc2nc3n(c(=O)c2c1)CCCCC3 | 7.45
57 | Cc1ccc(SCc2cc(=O)[nH]c(N3CCOCC3)n2)cc1 | -0.0128
58 | COc1ccc(NS(=O)(=O)c2ccc(O)c(NC(=O)c3ccc(S(=O)(=O)N4CCCCCC4)cc3)c2)cc1 | 1.73
59 | O=C(NCCCO)C(=O)Nc1cc2c3c(c1)CCN3C(=O)CC2 | 11.8
60 | Cn1c(SCc2nnc(-c3ccc(F)cc3)o2)nnc1C1COc2ccccc2O1 (centres unmarked) | -60.9
61 | Cc1oc2ccc(O)c(CN3CCOCC3)c2c1C(=O)c1ccc(Cl)cc1 | -41
62 | CC1(C)OC(C)(C)/C(=C/Nc2ccccc2)C1=O | 10.2
63 | O/N=C\c1ccccc1Oc1ccc(F)cc1 | 12.8
64 | CCOc1ccc(NC(=O)CSc2nncn2C)cc1 | 18.7
65 | Cc1ccc2oc(=O)c3cc(C(=O)NCCCN4CC(C)CC(C)C4)sc3c2c1 (centres unmarked) | -49.2
66 | Cc1cc(C)nc(-n2nc(C)cc2NC(=O)c2ccc(F)cc2F)n1 | -0.0513

Row | SMILES | hERG current change (%, negative = inhibition) at 10uM [%]
67 | CN1CCN(C(=O)C2CCCN(S(=O)(=O)c3ccc(Cl)cc3)C2)CC1 (centres unmarked) | -18.8
68 | C#CCOCCOCCOCCNc1nc(N2CCOCC2)nc(N2CCN(C(=O)[C@H](Cc3cc4ccccc4[nH]3)n3cc([C@@H](N)C(C)CC)nn3)CC2)n1.Cl (some centres unmarked) | 9.81
69 | O=C(CN(C(=O)c1csnn1)c1cccc(Cl)c1)NC1CCCC1 | -2.38
70 | O=C(NCc1ccccc1)C1=C[C@@H](c2ccc(Br)cc2)C[C@@H](OCCCCO)O1 | -36.8
71 | Oc1c(C(c2cccs2)N2CCN(c3ccccc3)CC2)sc2ncnn12 (centres unmarked) | -33.6
72 | CCSc1nnc2n1C(C)(C)Cc1ccccc1-2 | 0.0135
73 | O=C(CN1CCN(C(=O)C2COc3ccccc3O2)CC1)Nc1ccccc1 (centres unmarked) | -66.2
74 | Cc1cc(C(=O)NCC(=O)OCC(=O)Nc2ccc(OC(F)F)cc2)ccc1[N+](=O)[O-] | -67.8
75 | C=C(C)c1cccc(C(C)(C)NC(=O)NC2CCN(Cc3ccccc3)CC2)c1.Cl | -55.5
76 | CCOc1ccccc1C1CC(=O)NC(SCC(=O)Nc2nccs2)=C1C#N (centres unmarked) | -0.586
77 | COc1ccc2ccc(OCC(=O)N3c4ccccc4NC(=O)CC3C)cc2c1 (centres unmarked) | -21.2
78 | CCN(CC(=O)Nc1ccccc1OC)CC(=O)Nc1ccccc1C(F)(F)F | -5.29
79 | O=C(Nc1cccc(Cl)c1)N(CCCN1CCOCC1)Cc1ccccc1F | -64.5
80 | CCc1ccc(OCCOCC(O)CN2CCN(Cc3ccc(Cl)cc3)CC2)cc1.Cl (centres unmarked) | -73.5
81 | c1ccc(-c2nnc3sc(Cc4cccs4)nn23)cc1 | -30.8
82 | CN1CCN(c2nc3c(c(=O)[nH]c(=O)n3C)n2CCSc2nnnn2-c2ccccc2)CC1 | -17
83 | Cn1c(OCc2cccnc2)nc2c1c(=O)n(Cc1ccccc1)c(=O)n2C | -56.1
84 | CCCCN(C(=O)c1ccc2c(c1)S(=O)(=O)N=C1CCCCCN12)c1c(N)n(CCCC)c(=O)[nH]c1=O | 8.23
85 | COc1ccc(CC(=O)NCC2CCCN(Cc3ccc(OC)cc3F)C2)cc1 (centres unmarked) | -36.9
86 | Cc1onc(C(=O)N2CCN(Cc3ccccc3)CC2)c1[N+](=O)[O-] | -10.7
